Where a name gives a salt, the structure may show the parent alone.
How the values were obtained:
Assay in all cases: Euclidean distance of Cell Painting phenotypic profile (signed KS, 77 features) to DMSO centroid (dimensionless distance); 5 or 10 uM (library dependent); higher = stronger phenotypic change vs DMSO (phenoactivity)
Settings in all cases: 48 h
786-O = test system: 786-O
Procedure, shortened: (§1)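 Harmony extracted 77 features from 20X confocal images (9 fields/well) of stained cells, scoring each as a signed Kolmogorov-Smirnov statistic against same-plate vehicle wells. The cells, five cancer lines and a healthy fibroblast line, had received library compounds for 48 h at 10 or 5 uM depending on library, with 0.1% DMSO final. Phenoactivity is the Euclidean distance from each plate-position-corrected, correlation-weighted, top-dose replicate-averaged profile to the median vehicle profile.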

A549 = test system: A549
Procedure, shortened: as §1

DU145 = test system: DU145
Procedure, shortened: as §1

FB = test system: FB
Procedure, shortened: as §1

HEPG2 = test system: HEPG2
Procedure, shortened: as §1

OVCAR4 = test system: OVCAR4
Procedure, shortened: as §1

Compound	Euclidean distance (786-O)	Euclidean distance (A549)	Euclidean distance (DU145)	Euclidean distance (FB)	Euclidean distance (HEPG2)	Euclidean distance (OVCAR4)
Nc1nc(N)c2nc(-c3cccc(O)c3)c(-c3cccc(O)c3)nc2n1	1.06	1.73	1	1.45	2.84	1.02
CCOC(=O)N1c2ccc(C(F)(F)F)cc2[C@@H](N(Cc2cc(C(F)(F)F)cc(C(F)(F)F)c2)C(=O)OC)C[C@H]1CC [Torcetrapib]	1.3	0.836	1.01	0.99	0.467	1.29
CC[C@H](CO)Nc1nc(NCc2ccccc2)c2ncn(C(C)C)c2n1 [Roscovitine (Seliciclib.CYC202)]	2.13	2.16	1.28	1.32	1.82	1.84
Cc1ccsc1/C=C/C1=NCCCN1C [Morantel tartrate]	0.593	0.834	0.571	1.19	0.557	1.21
C=CC(=O)Nc1cccc(Oc2nc(Nc3ccc(N4CCN(C)CC4)cc3)ncc2Cl)c1	2.42	2.73	2.46	4.15	2.28	3.17
O=C(O)COCCN1CCN(C(c2ccccc2)c2ccc(Cl)cc2)CC1 (stereo not drawn) [Cetirizine DiHCl]	1.09	0.92	1.29	1.32	0.618	1.47
NC[C@H]1O[C@H](O[C@H]2[C@H](O[C@@H]3O[C@H](CO)[C@@H](O)[C@H]3O)[C@@H](O)[C@H](N)C[C@@H]2N)[C@H](N)[C@@H](O)[C@@H]1O [Ribostamycin Sulfate]	1.45	1.17	1.23	0.806	0.615	1.22
Cn1cc(-c2ccc3ncc(Cc4ccc5ncccc5c4)n3n2)cn1	1.26	0.825	0.747	0.784	1.92	1.31
CCC1(C)CC(=O)NC1=O (stereo not drawn) [Ethosuximide]	0.782	1.2	1.11	0.965	0.843	1.04
CC(=O)Oc1ccccc1C(=O)O [Aspirin]	0.701	0.531	0.625	0.734	0.608	0.816
OC(Cn1cncn1)(Cn1cncn1)c1ccc(F)cc1F [Fluconazole]	1.5	1.3	1.41	1.35	0.443	1.44
Cc1cc(F)c(Nc2ncnc3cc(OCc4ccccc4)ccc23)cc1O	1.83	0.984	0.521	1.8	0.631	0.745
O=c1c2ccccc2oc2ccccc12 [Xanthone]	1	1.28	1.24	1.02	0.607	1.14
CS(=O)(=O)c1ccc(C2=C(c3ccccc3)C(=O)OC2)cc1 [Rofecoxib]	1.05	0.859	0.686	0.821	0.51	1.24
Nc1nc(Nc2ccc(S(N)(=O)=O)cc2)nn1C(=O)c1c(F)cccc1F	1.27	1.64	1.5	0.817	1.7	1.05
COc1cc2c(Nc3ccc(NC(=O)c4ccccc4)cc3)ncnc2cc1OCCCN1CCOCC1	2.71	3.81	3.11	2.7	1.92	3.02
COc1ccc([C@@H]2CC(=O)c3c(O)cc(O)cc3O2)cc1O [Hesperetin]	1.32	0.944	1.21	1.47	1.37	1.23
C[C@@](Cc1ccc(O)c(O)c1)(NN)C(=O)O [Carbidopa]	1.38	1.06	0.985	1.1	0.878	1.05
O=C1CN2Cc3c(ccc(Cl)c3Cl)N=C2N1 [Anagrelide HCl]	0.871	0.869	0.905	1.18	1.01	1.53
CC(C)N1CCN(Cc2cnc(-c3cc(-c4cccc5[nH]ccc45)cc4[nH]ncc34)o2)CC1	3.29	3.89	3.41	3.33	3.14	3.89
CC1=C[C@H]2C(=O)O[C@H]3C[C@@H](C/C=C(\C)C[C@@H](C)/C=C/C=C4\CO[C@H](/C1=N\O)[C@@]42O)O[C@@]1(CC[C@H](C)[C@@H](C)O1)C3.CC[C@H]1O[C@]2(CC[C@@H]1C)C[C@@H]1C[C@@H](C/C=C(\C)C[C@@H](C)/C=C/C=C3\CO[C@@H]4/C(=N\O)C(C)=C[C@@H](C(=O)O1)[C@]34O)O2 [Milbemycin Oxime]	0.91	0.957	0.954	1.3	0.456	1.11
CC(C)=CCOc1ccc(/C=C/C(=O)c2ccc(OCC=C(C)C)cc2OCC(=O)O)cc1 [Sofalcone]	1.25	1.09	0.847	1.01	0.922	1.08
CC1(C)CCC(C)(C)c2cc(NC(=O)c3ccc(C(=O)O)cc3)ccc21 [Tamibarotene]	1.13	1.55	1.77	3	0.884	1.24
CO/N=C(\C(=O)N[C@@H]1C(=O)N2C(C(=O)O)=CCS[C@H]12)c1csc(N)n1 [Ceftizoxime]	1.04	1.74	0.987	1.24	0.67	1.56
OC[C@H]1O[C@@H](OCCc2ccc(O)cc2)[C@H](O)[C@@H](O)[C@@H]1O [Salidroside]	1.05	0.737	0.796	0.815	0.763	1.5
CCNC(=O)c1noc(-c2cc(C(C)C)c(O)cc2O)c1-c1ccc(CN2CCOCC2)cc1	2.96	2.83	3.5	2.77	3.91	2.67
C=C(C)[C@@H]1CC[C@]2(C(=O)O)CC[C@]3(C)[C@H](CC[C@@H]4[C@@]5(C)CC[C@H](O)C(C)(C)[C@@H]5CC[C@]43C)[C@@H]12 [Betulinic acid]	1	0.893	0.693	0.844	0.744	0.866
COc1ccc(-c2nc3cc(C4=NNC(=O)CC4C)ccc3[nH]2)cc1 (stereo not drawn) [Pimobendan]	1.43	1.4	1.01	1.27	1.2	1.02

Reference: the supplement of paper PMC10127200
